Compound activity from PubChem BioAssay.
KB-3-1 tox = kills parental KB-3-1 adenocarcinoma cells | KB-3-1 viability, CellTiter-Glo ATP luminescence, 72 h | Potency, µM (top dose mostly 46.1 µM), actives largely listed as cytotoxic | 400,000 compounds, 1.4% hits | AID 1347075; further: on the % scale 0 is the no-effect control and ±100 the full control effect; nearly all actives have a fitted effect of over 60% in size
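Using CellTiter-Glo luminescence, growth of non-resistant KB-3-1 adenocarcinoma cells is assessed 72 h after pin-tool compound addition at 37 °C. Normalized responses across the concentration series yield fitted curves.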
KB-V1 cytotox = KB-V1 MDR subline cytotoxicity. KB-V1 MDR cells viability, CellTiter-Glo, 72 h. Potency, µM (titrated, usually from 46.1 µM), actives largely listed as cytotoxic. 400,000 compounds, 3.4% hits. AID 1347076; further: on the % scale 0 is the no-effect control and ±100 the full control effect; nearly all actives have a fitted effect of over 60% in size
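Following 72 h at 37 degrees C with compound, KB-V1 cell viability was read by CellTiter-Glo luminescence, medium being phenol-red-free DMEM plus 10% FBS; concentration-response parameters came from normalized, curve-fitted qHTS data.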
TSG101-PTAP inh = blocks PTAP/TSG101 interaction to inhibit HIV-1 budding | Fluorescence polarization, FITC-PTAP peptide / Tsg101 binding | Potency, µM (series often up to 115 µM), for inactives: at the highest dose activity change, negative = inhibition, usual class: inhibitors | AID 493005 | 340,000 tested, under 10 active; active means well fitted inhibition curve with a large enough effect in the main read-out, with a control signal flat, not every such curve was filed as active; inconclusive means small, poorly fitted or top-dose-only effect, or effect the other way, or a change in a side signal; inactive means no such curve, though single readings can be large or run the other way; further: % of control where 0% means no effect
Target sequence (Q99816 whole entry, looked up): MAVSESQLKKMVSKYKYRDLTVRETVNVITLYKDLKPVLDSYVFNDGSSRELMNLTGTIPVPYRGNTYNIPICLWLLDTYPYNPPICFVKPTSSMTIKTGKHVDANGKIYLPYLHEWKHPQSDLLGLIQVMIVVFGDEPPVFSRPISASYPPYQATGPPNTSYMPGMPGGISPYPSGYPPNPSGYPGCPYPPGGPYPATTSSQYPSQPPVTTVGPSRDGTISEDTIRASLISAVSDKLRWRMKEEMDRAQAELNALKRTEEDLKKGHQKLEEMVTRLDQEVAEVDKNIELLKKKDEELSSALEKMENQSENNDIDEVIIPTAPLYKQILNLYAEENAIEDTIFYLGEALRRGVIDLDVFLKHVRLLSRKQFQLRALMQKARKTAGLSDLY
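Tsg101 binding domain (10 uM final) was mixed with compound and a FITC-labeled PTAP peptide (50 nM final) in HEPES pH 7.5 buffer with NaCl, Tween 20, EDTA and TCEP; fluorescence polarization was read after 20 min at r.t.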
MCF10A rerep = induces DNA re-replication in MCF 10a normal breast cells; MCF 10A DNA re-replication, Hoechst nuclear intensity, 48 h; AID 624296; 350,000 compounds, 2.9% hits; Potency, µM (series often up to 46.1 µM), inactives show at the top dose activity, positive = re-replication, hits mostly activators; further: % of control where 0% means no effect; nearly all actives have a fitted effect of over 50% in size
RGS4 inhibitor = human RGS4 inhibition. Potency, µM (highest dose often 114 µM), without a hit: top-dose activity change, negative = inhibition, usual class: inhibitors. Transcreener GDP fluorescence polarization, RGS4-accelerated GTP hydrolysis. 390,000 compounds, 0.039% hits. P49798; further: on the % scale 0 is the no-effect control and ±100 the full control effect; nearly all actives have a fitted effect of over 75% in size
Target sequence (P49798 whole entry, looked up): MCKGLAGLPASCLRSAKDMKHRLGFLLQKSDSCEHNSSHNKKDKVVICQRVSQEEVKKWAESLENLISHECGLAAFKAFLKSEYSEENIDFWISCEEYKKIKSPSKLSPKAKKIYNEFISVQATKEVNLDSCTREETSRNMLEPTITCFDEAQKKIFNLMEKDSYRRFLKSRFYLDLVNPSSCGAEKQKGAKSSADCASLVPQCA
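MLSMR compounds (23 nl, pin-transferred) preincubated 10 min at room temperature with a 500nM (2x) first reagent, then RGS4 at 900nM (2x) plus Transcreener GDP mix added; fluorescence polarization (620/688 nm) read before and after 90 min at 30 °C.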
SW480 rereplic = DNA re-replication induction in SW480 cells; SW480 DNA re-replication, Hoechst DNA content imaging, 48 h; Potency, µM (highest dose often 46.1 µM), without a hit: top-dose re-replication activation, most hits filed as activators; 340,000 compounds, 1.8% hits; AID 624297; further: % of control where 0% means no effect; nearly all actives have a fitted effect of over 55% in size
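Readout is total intensity of Hoechst-stained nuclei, excited at 405 nm and collected at 500-530 nm. Compound treatment lasted 48 hr at 37 C in 5% CO2 before staining.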
An asterisk follows results filed as active; i = inactive; ? = inconclusive; . = no result shown; ! = a repeat was not active; [ ] = another dose, or the depositor's remark. Hits are enriched below; roughly 6.6% of the tested compounds scored in any of these assays. Unless noted, the call rests on the fitted dose curve; in most records, active means well fitted curve in the direction sought with a large enough effect; inconclusive means small, poorly fitted or top-dose-only effect, or another doubt; inactive means no such curve, though single readings can be large; an effect the other way counts as inactive or inconclusive. Potency means the concentration at half of the fitted maximal effect.

SMILES	KB-3-1 tox	KB-V1 cytotox	TSG101-PTAP inh	MCF10A rerep	RGS4 inhibitor	SW480 rereplic
Cc1ccc(S(=O)(=O)Nc2ccc3nc(N)sc3c2)cc1	?	20.6µM*	-0.6%	21.0%	-22.6%	-2.8%
O=C1NCN(c2ccccc2)C12CCN(CCCC(c1ccc(F)cc1)c1ccc(F)cc1)CC2	?	?	-5.2%	26.6µM*!	23.2%[56.9 µM]	?
O=C(CSc1oc(-c2cccs2)nc1S(=O)(=O)c1ccccc1)NC1CCCCC1	i	3.66µM*	1.5%	24.0%	-27.9%	16.4%
O=S(=O)(c1ccccc1)N(Cc1nc(-c2ccccc2)no1)C1CCCCC1	25.9µM*	10.3µM*	0.5%	26.8%	-23.6%	3.8%
O=C(CN(c1ccc2c(c1)OCCO2)S(=O)(=O)c1ccccc1)NCc1ccc(Cl)cc1	i	3.66µM*	-4.4%	?	-10.7%	5.1%
CC1=CSC2=NC(=O)/C(=C\c3cccn3-c3ccc([N+](=O)[O-])cc3)C(=N)N12	i	2.91µM*	0.0%	?	-24.8%	?
Cc1csc(NC(=O)CSc2nc3[nH]c(=O)cc(O)c3s2)n1	4.11µM*	20.6µM*	0.0%	9.2µM*	4.7%	?
CCCN1CCc2c(sc(NC(=O)c3ccc(S(=O)(=O)N(C)c4ccccc4)cc3)c2C(=O)NC)C1	i	?	12.6%	?	-38.9%	?
O=C(c1ccc(Cl)c(S(=O)(=O)NCc2ccco2)c1)N1CCN(c2ccccc2F)CC1	?	?	-6.8%	?	?	?
CCOC(=O)N1CCN(C(=O)c2cnn3c(C)c(Cc4ccc(C)cc4)c(C)nc23)CC1	i	3.66µM*	-5.3%	4.5%	-17.9%	-5.9%
NC(=O)c1ccccc1OCc1nnc(-c2ccccc2Br)o1	i	18.4µM*	-5.4%	3.7%	-2.0%	1.4%
COc1cc2ccccc2cc1C(=O)N/N=C/c1cccs1	2.31µM*	9.2µM*	.	.	.	.
Cc1ccc(-c2noc(CCC(=O)NC3CCCC3)n2)cc1	i	i	-2.4%	3.6%	15.5%	-22.7%
Cc1cccc(-c2noc(CCC(=O)N3CCN(c4cc(C)ccc4C)CC3)n2)c1	i	i	-6.2%	?	2.4%	3.0%
N#Cc1cnc(SCCc2ccccc2)nc1N	i	?	-1.5%	9.2µM*	-23.5%	9.2%
O=C(c1ccc([N+](=O)[O-])s1)N1CCc2ccccc21	i	i	12.1%	-0.1%	-8.2%	-13.2%
COc1ccc(CN2CC[C@H]3C=CC[C@@H](C(=O)NC4CCCCC4)[C@H]3C2=O)cc1OC	i	i	.	.	.	.
CCCCC(CCc1ccccn1)C(=O)c1ccccc1 (stereo unspecified)	i	16.4µM*	0.4%	?	11.3%	-3.3%
CC12CN3CC(c4ccccc4)(CN(C1)C3c1ccc(Cl)cc1)C2=O (stereo unspecified)	i	i	.	.	26.0%	.
O=C(/C=C/c1ccco1)Nc1ccc(Oc2ccc(Cl)cc2)cc1	5.8µM*	?	-0.1%	4.61µM*	-43.3%	?
CC(=O)c1sc(NC(=O)c2c(F)cccc2F)nc1-c1ccccc1	i	i	-3.1%	-0.4%	-1.9%	-10.9%
CC1=Nc2cc(C(=O)NCCCOC(C)C)ccc2Sc2ccc(C)cc21	2.91µM*	4.11µM*	-6.4%	9.2µM*	-13.7%	6.51µM*
COc1ccc(C(=O)NCC(c2ccccc2)c2ccccc2)cc1S(=O)(=O)N1CCOCC1	i	8.2µM*	0.8%	-0.5%	-17.1%	-5.4%
Cc1ccc(CNC(=O)CN2C(=O)CSc3ccc(S(=O)(=O)N4CCCC4)cc32)cc1	.	.	.	.	-13.7%	.
Cc1ccc(S(=O)(=O)N2CCN(S(=O)(=O)c3ccc4c(c3)OCCCO4)CC2)cc1	?	i	.	.	-18.9%	.
SMILES	KB-3-1 tox	KB-V1 cytotox	TSG101-PTAP inh	MCF10A rerep	RGS4 inhibitor	SW480 rereplic
Cc1cnc(NC(=O)CSc2ncc(-c3ccccc3)n2Cc2ccco2)s1	i	20.6µM*	-6.1%	?	-1.6%	2.4%
CCc1ccc(NC(=O)C2(c3ccccc3)CC2(Cl)Cl)cc1 (stereo unspecified)	i	i	-2.8%	23.1µM*	27.1%	?
CCn1cc(C(=O)NC(C)C23CC4CC(CC(C4)C2)C3)cn1 (stereo unspecified)	i	?	-1.0%	1.1%	26.1%	-1.5%
Cc1sc2ncnc(N3CCN(CCOc4ccc(Cl)cc4)CC3)c2c1C	?	?	-7.1%	17.8µM*	42.8%	?
CCOc1ccc(C(=O)NCC(c2ccc3c(c2)OCO3)N2CCN(C)CC2)cc1 (stereo unspecified)	i	i	.	.	11.7%	.
CC(=O)c1ccc(N/N=C(/C(N)=O)C2=NC(C)(C)Cc3ccccc32)cc1	i	11.6µM*	-1.2%	?	-11.4%	?
Cc1ccc(S(=O)(=O)N2CCCCC2)cc1NC(=O)CNC(C)c1ccc(Cl)c(Cl)c1 (stereo unspecified)	14.6µM*	i	-0.4%	1.1%	-8.9%	22.3%
Cc1ccc2[nH]c(=O)c3cc(C(=O)N(C)c4ccc(C)c(C)c4)sc3c2c1	i	i	-13.8%	4.11µM*	10.5%	14.6µM*
CC1C(=O)N(S(=O)(=O)c2ccc([N+](=O)[O-])cc2)[C@H]1c1ccc2ccccc2c1 (stereo partly specified)	.	.	.	.	-3.1%	.
O=C(NCc1ccccc1)C(c1ccccc1)N(Cc1ccc2c(c1)OCO2)C(=O)Cc1cccs1 (stereo unspecified)	i	13µM*	-0.3%	?	-17.9%	5.1%
CCOC(=O)Cc1csc(NC(=O)Cc2ccccc2)n1	i	?	-2.1%	6.8%	56.5%	-6.4%
CCC(=O)NC(c1ccc(C)cc1)c1cc(Cl)c2cccnc2c1O (stereo unspecified)	?	?	-1.4%	-12.7%	-6.4%	?
Cc1ccc(CCNC(=O)c2cc3cc(S(=O)(=O)N4CCCCC4)ccc3n2C)cc1	.	.	.	.	-5.0%	.
CCN(CC)c1cc2c(cc1F)c(=O)c(S(=O)(=O)c1ccccc1)cn2Cc1ccccc1	i	?	.	.	-16.8%	.
CCCCOc1cccc(C(=O)N(Cc2ccc(N(C)C)cc2)C2CCS(=O)(=O)C2)c1 (stereo unspecified)	i	i	.	.	6.4%	.
Cc1ccc(OCCSc2nc3ccc(NC(=O)c4ccc5c(c4)OCO5)cc3s2)cc1	i	i	.	.	16.0%	.
